Measured values published in PubChem BioAssay AID2530 (National Center for Advancing Translational Sciences (NCATS), 2010).
Results filed as inconclusive are left out. A call without a number means that no potency is given here. Calls of active or inactive are those of the source. The call rests on the fitted dose curve; in most records, active means well fitted inhibition curve with a large enough effect; inconclusive means small, poorly fitted or top-dose-only effect; inactive means flat fitted curve, though single readings scatter.
Potency means the concentration at half of the fitted maximal effect.

What follows are compounds tested against Luciferin 4-monooxygenase (Photuris pensylvanica) (UniProt Q27757) (assay: Secondary Assay for Luciferase (Kinase-Glo TM) Inhibition Counterscreen). Conditions: Kinase-Glo luciferase enzyme, luminescence; series mostly up to 58.1 µM.
How it was run: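 Inhibition was fitted with the Hill equation after normalizing luminescence to DMSO (basal) and 40 uM SIB 1757 (full inhibition). Kinase-Glo luciferase ran for 8 min at room temperature in imidazole buffer pH 7.2 with KCl, MgCl2 and 10 uM ATP.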
With O=C1c2ccccc2C(=O)N1C1CCCCC1 the Potency was “inactive”.
For O=C1c2ccccc2C(=O)N1c1cccc2ccncc12, the Potency was “inactive”.
Cc1ccc(NS(=O)(=O)c2ccc3c(c2)CCC(=O)N3)cc1C was tested, and the Potency was “inactive”.
For Cc1ccc(NS(=O)(=O)c2cccc(Cl)c2)cc1C, the Potency was “inactive”.
COc1ccc(S(=O)(=O)Nc2ccc(C)c(C)c2)cc1 was tested, and the Potency was “inactive”.
With O=C1CCc2cc(S(=O)(=O)Nc3ccccc3-c3ccccc3)ccc2N1 the Potency was “inactive”.
With Cc1ccc(NS(=O)(=O)c2ccc3[nH]c(=O)[nH]c3c2)cc1C the Potency was “inactive”.
For Cc1nc(N/N=C/c2ccccn2)sc1C, the Potency was 5.8 µM (active).
For O=C1c2ccccc2C(=O)N1c1cccc2cccnc12, the Potency was “inactive”.
With COc1ccc(N2C(=O)c3ccccc3C2=O)cc1 the Potency was “inactive”.
For CC(C)CN=Cc1c(O)c([N+](=O)[O-])cc2oc3c(c12)CCCC3, the Potency was “inactive”.
COc1cc(Cl)c(C)cc1NC(=O)COC(=O)c1cc[n+]([O-])cc1 was tested, and the Potency was “inactive”.
For O=S1(=O)N=C(Oc2ccccc2Cl)c2ccccc21, the Potency was “inactive”.
For Cc1ccc(NS(=O)(=O)c2ccc3c(c2)CCO3)cc1C, the Potency was “inactive”.
Cc1ccc(NS(=O)(=O)c2ccc3c(c2)oc(=O)n3C)cc1C was tested, and the Potency was “inactive”.
O=C1c2ccccc2C(=O)N1c1ccncc1 was tested, and the Potency was “inactive”.
In the case of COc1ccccc1NS(=O)(=O)c1ccc2c(c1)CCC(=O)N2, the Potency is reported as “inactive”.
In the case of COc1cc(N2C(=O)C=CC2=O)c(OC)cc1Cl, the Potency is reported as “inactive”.
With CN=c1scc(-c2ccco2)n1/N=C/c1ccc(O)c(O)c1 the Potency was “inactive”.
With CCOC(=O)C(C(C)=O)c1c(Br)c(O)c(O)c2c(C(=O)c3ccc(C)cc3)coc12 (centres undefined) the Potency was “inactive”.
With CCOc1ccc(C(=O)O/N=C(\N)c2ccccn2)cc1 the Potency was 5.8 µM (active).
Cc1ccc(NS(=O)(=O)c2cccc(F)c2)cc1C was tested, and the Potency was “inactive”.
O=C1C(Cl)=C(NC(=O)c2ccccc2)C(=O)C(Cl)=C1NC(=O)c1ccccc1 was tested, and the Potency was “inactive”.
In the case of O=S1(=O)N=C(Oc2ccccc2)c2ccccc21, the Potency is reported as “inactive”.
Cc1ccc(OC2=NS(=O)(=O)c3ccccc32)cc1 was tested, and the Potency was “inactive”.
With O=[N+]([O-])c1cc2oc3c(c2c(C=NCc2ccccc2)c1O)CCCC3 the Potency was “inactive”.
With COc1ccccc1OC1=NS(=O)(=O)c2ccccc21 the Potency was “inactive”.
In the case of COc1ccc(-c2cn3ccc(C)cc3n2)cc1, the Potency is reported as 8.19 µM (active).
For Cc1ccccc1N=CC1=C(O)c2ccccc2C1=O, the Potency was 11.6 µM (active).
For O=C1CCc2cc(S(=O)(=O)Nc3cccc(F)c3)ccc2N1, the Potency was “inactive”.
For Nc1cc(S(=O)(=O)N2CCN(S(=O)(=O)c3ccc4c(c3)OCCO4)CC2)ccn1, the Potency was “inactive”.
For COc1cc(N2C(=O)c3ccccc3C2=O)c2ncccc2c1, the Potency was “inactive”.
With c1ccc(C2=NNC(=NC3CC3)SC2)cc1 the Potency was 3.26 µM (active).
With O=C1c2ccccc2C(=O)N1Cc1ccccc1 the Potency was “inactive”.
With O=C1c2ccccc2C(=O)N1Cc1ccncc1 the Potency was “inactive”.
In the case of c1ccc(-c2nc(-c3ccccn3)no2)cc1, the Potency is reported as 3.66 µM (active).
In the case of Cc1ccc(-c2nc3cnccn3c2Nc2ccc(C(C)C)cc2)o1, the Potency is reported as “inactive”.
For O=C1NS(=O)(=O)c2ccccc21, the Potency was “inactive”.
For Cc1ccc(N2C(=O)c3ccccc3C2O)nc1 (centres undefined), the Potency was 6.51 µM (active).
